# Reference: PubChem BioAssay (Tox21)
# Results filed as inconclusive are left out. Entries that show only a call come without a potency. Values without a mark were called inactive. Activity calls are given as the source filed them. The call rests on the fitted dose curve; in most records, active means well fitted curve in the direction sought with a large enough effect in the repeat runs; inconclusive means weak or mixed curves; inactive means no such curve, though single readings can be large; an effect the other way counts as inactive or inconclusive.
# Tests used:
# [1] = biological target: Cytochrome P450 2C9 (Homo sapiens) (UniProt P11712); test: Cytochrome P450 Family 2 Subfamily C Member 9 (CYP2C9) small molecule antagonists: luciferase reporter qHTS assay (AID 1671198); further: potency means the concentration at half of the fitted maximal effect; on activity change, negative = inhibition: series mostly up to about 120 µM
# Sequence of Cytochrome P450 2C9 (Homo sapiens) (P11712 whole entry, looked up): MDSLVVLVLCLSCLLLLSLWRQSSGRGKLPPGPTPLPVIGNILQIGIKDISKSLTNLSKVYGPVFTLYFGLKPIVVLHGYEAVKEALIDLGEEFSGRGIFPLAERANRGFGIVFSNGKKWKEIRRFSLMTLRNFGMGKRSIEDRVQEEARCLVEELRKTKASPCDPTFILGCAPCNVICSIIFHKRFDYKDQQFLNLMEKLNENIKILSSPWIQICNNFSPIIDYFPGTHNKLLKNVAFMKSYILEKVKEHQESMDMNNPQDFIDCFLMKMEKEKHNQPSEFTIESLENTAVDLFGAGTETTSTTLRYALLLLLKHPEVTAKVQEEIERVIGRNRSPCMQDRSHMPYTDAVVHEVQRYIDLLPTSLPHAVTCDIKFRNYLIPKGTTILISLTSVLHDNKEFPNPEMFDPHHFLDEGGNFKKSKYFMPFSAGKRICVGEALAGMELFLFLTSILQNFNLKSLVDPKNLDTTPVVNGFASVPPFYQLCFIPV
# How it was run: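 P450-Glo proluciferin substrate with CYP2C9 enzyme; 10 min RT preincubation, then NADPH regeneration 1 h at 37C; luciferin detection reagent 20 min RT, luminescence in relative luminescence units.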
# [2] = biological target: Cytochrome P450 1A2 (Homo sapiens) (UniProt P05177); test: Cytochrome P450 Family 1 Subfamily A Member 2 (CYP1A2) small molecule antagonists: luciferase reporter qHTS assay (AID 1671199); further: potency means the concentration at half of the fitted maximal effect; on activity change, negative = inhibition: series mostly up to about 120 µM
# Sequence of Cytochrome P450 1A2 (Homo sapiens) (P05177 whole entry, looked up): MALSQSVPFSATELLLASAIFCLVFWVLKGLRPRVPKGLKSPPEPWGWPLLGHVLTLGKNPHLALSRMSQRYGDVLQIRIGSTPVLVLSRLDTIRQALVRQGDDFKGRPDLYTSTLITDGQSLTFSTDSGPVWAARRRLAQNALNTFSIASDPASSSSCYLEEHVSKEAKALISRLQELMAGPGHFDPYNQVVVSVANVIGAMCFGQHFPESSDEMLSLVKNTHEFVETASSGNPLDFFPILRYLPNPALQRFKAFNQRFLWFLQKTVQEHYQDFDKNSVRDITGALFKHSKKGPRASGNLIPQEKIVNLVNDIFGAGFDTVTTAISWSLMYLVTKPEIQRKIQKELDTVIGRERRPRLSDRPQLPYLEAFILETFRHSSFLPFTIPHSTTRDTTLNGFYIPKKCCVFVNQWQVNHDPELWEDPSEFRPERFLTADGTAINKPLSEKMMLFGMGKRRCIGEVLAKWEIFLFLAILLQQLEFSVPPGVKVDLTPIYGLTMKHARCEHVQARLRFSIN
# How it was run: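 Quantitative high-throughput format using the P450-Glo CYP1A2 system. Reaction initiated by NADPH regeneration solution, 1 h at room temperature, then stopped with detection reagent; luminescence measured 20 min later.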
# [3] = biological target: Voltage-gated inwardly rectifying potassium channel KCNH2 (Homo sapiens) (UniProt Q12809); test: Human Ether-a-go-go-Related Gene (hERG) channel small molecule antagonists: fluorescence cell-based qHTS assay (AID 1671200); further: potency means the concentration at half of the fitted maximal effect;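 on activity change, negative = inhibition: hERG-expressing U2OS cells given a thallium stimulus after FluxOR II dye loading; series mostly up to about 77 µM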
# Sequence of Voltage-gated inwardly rectifying potassium channel KCNH2 (Homo sapiens) (Q12809 whole entry, looked up): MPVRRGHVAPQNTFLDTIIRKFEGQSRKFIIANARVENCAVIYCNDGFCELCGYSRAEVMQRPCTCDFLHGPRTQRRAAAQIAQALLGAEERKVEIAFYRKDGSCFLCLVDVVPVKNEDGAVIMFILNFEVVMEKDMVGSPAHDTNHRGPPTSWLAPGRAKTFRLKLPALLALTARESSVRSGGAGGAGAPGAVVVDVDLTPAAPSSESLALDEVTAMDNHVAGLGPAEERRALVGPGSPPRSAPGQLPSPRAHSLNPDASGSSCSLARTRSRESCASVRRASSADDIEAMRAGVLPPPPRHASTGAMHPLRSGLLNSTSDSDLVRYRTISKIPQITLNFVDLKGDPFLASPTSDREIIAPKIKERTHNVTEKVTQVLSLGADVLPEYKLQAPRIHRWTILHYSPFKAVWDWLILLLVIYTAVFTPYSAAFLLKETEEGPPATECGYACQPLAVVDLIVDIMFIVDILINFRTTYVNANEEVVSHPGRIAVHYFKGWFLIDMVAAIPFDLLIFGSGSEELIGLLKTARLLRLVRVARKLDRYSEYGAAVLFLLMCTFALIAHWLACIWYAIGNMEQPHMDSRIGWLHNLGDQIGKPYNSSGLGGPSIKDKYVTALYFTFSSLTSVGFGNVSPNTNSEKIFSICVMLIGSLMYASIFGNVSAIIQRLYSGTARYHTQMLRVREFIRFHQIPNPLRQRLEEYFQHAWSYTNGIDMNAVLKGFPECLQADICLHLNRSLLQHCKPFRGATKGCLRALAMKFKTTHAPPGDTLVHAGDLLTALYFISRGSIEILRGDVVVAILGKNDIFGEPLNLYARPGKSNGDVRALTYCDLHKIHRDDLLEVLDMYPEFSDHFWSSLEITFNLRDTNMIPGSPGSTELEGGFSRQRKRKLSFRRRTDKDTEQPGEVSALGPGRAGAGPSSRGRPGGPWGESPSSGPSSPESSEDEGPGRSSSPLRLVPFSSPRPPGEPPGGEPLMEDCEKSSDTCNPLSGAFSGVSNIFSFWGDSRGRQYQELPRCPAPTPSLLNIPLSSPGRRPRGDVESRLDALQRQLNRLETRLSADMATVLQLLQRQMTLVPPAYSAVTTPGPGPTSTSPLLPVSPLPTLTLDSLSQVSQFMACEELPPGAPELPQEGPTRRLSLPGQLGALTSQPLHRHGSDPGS
# How it was run: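 Kinetic two-minute fluorescence traces, sampled at 1 s, were collected following thallium stimulus of U2OS cells (1000 per well) that had been cultured overnight at 37 C and loaded with FluxOR II.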
# [4] = biological target: Cytochrome P450 3A4 (Homo sapiens) (UniProt P08684); test: Cytochrome P450 Family 3 Subfamily A Member 4 (CYP3A4) small molecule antagonists: luciferase reporter qHTS assay (AID 1671201); further: series mostly up to about 120 µM
# Sequence of Cytochrome P450 3A4 (Homo sapiens) (P08684 whole entry, looked up): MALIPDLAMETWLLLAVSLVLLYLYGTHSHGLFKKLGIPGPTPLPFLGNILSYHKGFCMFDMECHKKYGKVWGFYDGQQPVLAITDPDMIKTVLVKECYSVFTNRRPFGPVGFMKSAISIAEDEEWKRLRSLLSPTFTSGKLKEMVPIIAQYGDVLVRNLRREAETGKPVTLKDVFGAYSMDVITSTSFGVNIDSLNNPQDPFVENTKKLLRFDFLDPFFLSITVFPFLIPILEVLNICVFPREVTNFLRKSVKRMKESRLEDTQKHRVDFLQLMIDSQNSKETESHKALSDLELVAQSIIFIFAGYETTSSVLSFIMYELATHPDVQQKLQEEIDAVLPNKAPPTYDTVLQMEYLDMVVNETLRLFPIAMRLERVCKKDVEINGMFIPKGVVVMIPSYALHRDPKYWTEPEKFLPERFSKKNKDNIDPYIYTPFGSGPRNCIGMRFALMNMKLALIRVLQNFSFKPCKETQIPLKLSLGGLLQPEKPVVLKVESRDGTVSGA
# How it was run: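 Proluciferin-to-luciferin conversion by CYP3A4, NADPH-regenerated, 1 h RT; luminescence read as RLU. Ketoconazole as control.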
# Further: nearly all actives have a fitted effect of over 50% in size.
smiles,measurement,setting,value
O=C(O)CCCC[P+](c1ccccc1)(c1ccccc1)c1ccccc1,Potency,[1],inactive
same,Potency,[2],inactive
same,Potency,[3],inactive
Cc1onc(-c2c(Cl)cccc2Cl)c1C(=O)Cl,Potency,[1],17.4 µM (active)
same,Potency,[2],inactive
same,Potency,[3],inactive
CCCC[N+](C)(CCCC)CCCC,Potency,[1],inactive
same,Potency,[2],inactive
same,Potency,[3],inactive
same,Potency,[4],inactive
CCCCCC(C)N (centres undefined),Potency,[1],inactive
same,Potency,[2],inactive
same,Potency,[3],inactive
CC1(C)[C@@H]2CC[C@@]1(C)[C@H](O)C2,Potency,[1],inactive
same,Potency,[2],inactive
same,Potency,[3],inactive
CC1=CCC(O)(C(C)C)CC1 (centres undefined),Potency,[1],inactive
same,Potency,[2],inactive
same,Potency,[3],inactive
Nc1ccn([C@@H]2O[C@H](CO)[C@@H](O)C2(F)F)c(=O)n1,Potency,[1],inactive
same,Potency,[2],inactive
same,Potency,[3],inactive
same,Potency,[4],inactive
Cc1nc(C2CCCCC2)c(-c2ccc(S(N)(=O)=O)c(F)c2)o1,Potency,[1],3.47 µM (active)
same,Potency,[2],inactive
same,Potency,[3],inactive
CC(C)(CCC(=O)O)C(=O)O,Potency,[1],inactive
same,Potency,[2],28.6 µM (active)
same,Potency,[3],inactive
same,Potency,[4],inactive
O=[N+]([O-])c1ccc(/C=N\O)o1,Potency,[1],inactive
same,Potency,[2],27.5 µM (active)
same,Potency,[3],inactive
same,Potency,[4],inactive
CCC(C(=O)NC(=O)NC(C)=O)c1ccccc1 (centres undefined),Potency,[1],inactive
same,Potency,[2],inactive
same,Potency,[3],inactive
O=C(O)CNC(=O)c1ccccc1,Potency,[1],inactive
same,Potency,[2],inactive
same,Potency,[3],inactive
same,Potency,[4],inactive
FB(F)F,Potency,[1],inactive
same,Potency,[2],inactive
same,Potency,[3],inactive
CCO[Si](OCC)(OCC)c1ccccc1,Potency,[1],inactive
same,Potency,[2],inactive
same,Potency,[3],inactive
Cc1ccc(-c2ncc(Cl)cc2-c2ccc(S(C)(=O)=O)cc2)cn1,Potency,[1],17.4 µM (active)
same,Potency,[2],inactive
same,Potency,[3],inactive
CCCCc1ccc2c(n1)[C@@H](c1ccc(OC)cc1C[C@H](C)C(=O)O)[C@H](C(=O)O)[C@H]2c1ccc2c(c1)OCO2,Potency,[1],35.6 µM (active)
same,Potency,[2],inactive
same,Potency,[3],inactive
[K+],Potency,[1],inactive
same,Potency,[2],inactive
same,Potency,[3],inactive
same,Potency,[4],inactive
COc1cccc(OC)c1C(=O)N[C@@H]1C(=O)N2[C@@H]1SC(C)(C)[C@@H]2C(=O)O,Potency,[1],inactive
same,Potency,[2],inactive
same,Potency,[3],inactive
CCOC(=O)COc1cc(-n2ncc(C(F)(F)F)c(C)c2=O)c(F)cc1Cl,Potency,[1],31.7 µM (active)
same,Potency,[2],35.6 µM (active)
same,Potency,[3],43.6 µM (active)
CC(C)COC(=O)c1ccc(N)cc1,Potency,[1],13.8 µM (active)
same,Potency,[2],6.92 µM (active)
same,Potency,[3],inactive
CC(=O)Nc1ccc(OCC(O)CNC(C)C)cc1 (centres undefined),Potency,[1],inactive
same,Potency,[2],inactive
same,Potency,[3],inactive
same,Potency,[4],inactive
CC(=O)O[C@@]12CO[C@@H]1C[C@H](O)[C@@]1(C)C(=O)[C@H](O)C3=C(C)[C@@H](OC(=O)[C@H](O)[C@@H](NC(=O)OC(C)(C)C)c4ccccc4)C[C@@](O)([C@@H](OC(=O)c4ccccc4)[C@H]21)C3(C)C,Potency,[1],inactive
same,Potency,[2],inactive
same,Potency,[3],inactive
Cc1ccccc1N=C(N)N=C(N)N,Potency,[1],inactive
same,Potency,[2],inactive
same,Potency,[3],inactive
CCCC(=O)O[C@]1(C(=O)CC)CC[C@H]2[C@@H]3CCC4=CC(=O)CC[C@]4(C)[C@H]3[C@@H](O)C[C@@]21C,Potency,[1],15.5 µM (active)
same,Potency,[2],inactive
same,Potency,[3],inactive
CN1CCN(c2cc3c(nn2)Oc2ccccc2N3C)CC1,"activity change, negative = inhibition",[1],2.38% [at 23.6 µM]
same,Potency,[2],inactive
same,"activity change, negative = inhibition",[3],0.457% [at 15.8 µM]
same,"activity change, negative = inhibition",[4],7.5% [at 23.6 µM]
C=C(C)C(=O)OCCOCCOCCOCCOC(=O)C(=C)C,Potency,[1],63.3 µM (active)
same,Potency,[2],63.3 µM (active)
same,Potency,[3],inactive
CC1=NN(c2cc(S(=O)(=O)O)ccc2Cl)C(=O)C1N=Nc1ccccc1 (centres undefined),Potency,[1],inactive
same,Potency,[2],inactive
same,Potency,[3],inactive
[Ca+2],Potency,[1],inactive
same,Potency,[2],inactive
same,Potency,[3],inactive
same,Potency,[4],inactive
CO[C@@]1(NC(=O)C(C(=O)O)c2ccc(O)cc2)C(=O)N2C(C(=O)O)=C(CSc3nnnn3C)CO[C@@H]21 (some centres undefined),Potency,[1],inactive
same,Potency,[2],inactive
same,Potency,[3],inactive
CCCCCCCCCCOc1cc2c(=O)c(C(=O)OCC)c[nH]c2cc1OCC,"activity change, negative = inhibition",[1],6.88% [at 10.5 µM]
same,"activity change, negative = inhibition",[2],7.05% [at 10.5 µM]
same,"activity change, negative = inhibition",[3],1.67% [at 6.97 µM]
same,"activity change, negative = inhibition",[4],13.5% [at 10.5 µM]
COCCOC[C@H](CC1(C(=O)NC2CCC(C(=O)O)CC2)CCCC1)C(=O)Oc1ccc2c(c1)CCC2 (some centres undefined),Potency,[1],inactive
same,Potency,[2],inactive
same,Potency,[3],inactive
C=CCCC(=O)O,Potency,[1],inactive
same,Potency,[2],inactive
same,Potency,[3],inactive
same,Potency,[4],inactive
CC(=O)c1ccc2ccccc2c1,Potency,[1],inactive
same,Potency,[2],7.96 µM (active)
same,Potency,[3],inactive
same,Potency,[4],inactive
COc1ccccc1OCC1CNC(=O)O1 (centres undefined),Potency,[1],inactive
same,Potency,[2],inactive
same,Potency,[3],inactive
same,Potency,[4],inactive
COc1cc2c(cc1OC)-c1cc3ccc(OC)c(OC)c3c[n+]1CC2,Potency,[1],inactive
same,Potency,[2],35.9 µM (active)
same,Potency,[3],inactive
CCOc1c(N2CCOCC2)cnn(C)c1=O,Potency,[1],inactive
same,Potency,[2],inactive
same,Potency,[3],inactive
CO[C@@]1(NC(=O)CSC[C@@H](N)C(=O)O)C(=O)N2C(C(=O)O)=C(CSc3nnnn3C)CS[C@@H]21,Potency,[1],inactive
same,Potency,[2],inactive
same,Potency,[3],inactive
same,Potency,[4],inactive
CC(C)[C@H]1CC[C@@H](C)CC1=O,Potency,[1],inactive
same,Potency,[2],inactive
same,Potency,[3],inactive
same,Potency,[4],inactive
CC[N+](CC)(CC)CCOc1cccc(OCC[N+](CC)(CC)CC)c1OCC[N+](CC)(CC)CC,Potency,[1],inactive
same,Potency,[2],inactive
same,Potency,[3],inactive
same,Potency,[4],inactive
O=C(O)CNC(=O)c1ccc(CO)o1,Potency,[1],inactive
same,Potency,[2],inactive
same,Potency,[3],inactive
same,Potency,[4],inactive
O=S(=O)(O)c1cccc2c(S(=O)(=O)O)cccc12,Potency,[1],70.9 µM (active)
same,Potency,[2],79.5 µM (active)
same,Potency,[3],inactive
same,Potency,[4],inactive
COC(=O)Nc1ccc(Cl)c(Cl)c1,Potency,[1],70.6 µM (active)
same,Potency,[2],5.61 µM (active)
same,Potency,[3],inactive
same,Potency,[4],inactive
OCCCCCO,Potency,[1],inactive
same,Potency,[2],inactive
same,Potency,[3],inactive
same,Potency,[4],inactive
